ST2 IL33 inh: blocks human ST2 binding to IL-33; actives 2.3% (n = 78,000); AlphaLISA ST2-Fc/biotin-IL-33 interaction, 1 h; Q01638; inhibition, % for hits at 17 µM; in the data active means inhibition above about 30%
Target sequence (Q01638 whole entry, looked up): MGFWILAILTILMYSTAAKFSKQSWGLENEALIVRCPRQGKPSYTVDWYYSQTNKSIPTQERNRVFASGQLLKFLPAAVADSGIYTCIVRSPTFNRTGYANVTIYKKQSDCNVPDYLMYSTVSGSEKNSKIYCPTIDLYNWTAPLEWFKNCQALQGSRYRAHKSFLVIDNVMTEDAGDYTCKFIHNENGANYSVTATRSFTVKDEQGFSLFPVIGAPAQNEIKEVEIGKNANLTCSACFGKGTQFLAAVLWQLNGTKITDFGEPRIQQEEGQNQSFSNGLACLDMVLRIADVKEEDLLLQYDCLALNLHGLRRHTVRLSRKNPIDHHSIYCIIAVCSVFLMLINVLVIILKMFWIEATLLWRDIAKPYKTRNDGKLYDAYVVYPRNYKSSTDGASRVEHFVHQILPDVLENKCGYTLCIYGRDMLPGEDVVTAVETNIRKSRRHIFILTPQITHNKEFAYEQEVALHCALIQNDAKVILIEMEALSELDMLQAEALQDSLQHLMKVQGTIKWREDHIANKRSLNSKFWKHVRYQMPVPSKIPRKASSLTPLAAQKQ
Each line names hits and unclear results; the compound was inactive in the other large screens; ! = not active in a repeat. The sample as a whole holds a higher share of hits than the screen did.

O=C(Nc1ccc(F)c(Cl)c1)c1cc(C2CC2)on1	none
CC(=O)c1ccc(NC(=O)N2CCN(C(=O)CN)[C@@H](C(=O)N[C@H]3CCCNC3=O)C2)cc1	none
Cc1csc2ncc(C(=O)Nc3ccc(Cl)cc3)c(=O)n12	none
CCn1c(C2CCN(C(=O)Cn3c(=O)oc4ccccc43)CC2)nn(C)c1=O	none
CC(C)NC(=O)C1(S(=O)(=O)c2ccc(Cl)cc2)CC1	none
Cc1ccc(NC(=O)c2ccc([N+](=O)[O-])cc2)cc1F	none
CC(C)C(=O)Nc1cccnc1-c1ccc(Cl)s1	none
Cc1cc(Br)ccc1NS(=O)(=O)c1cccnc1	none
CC(C)CCNC(=O)c1cc(=O)[nH]c2ccc(S(=O)(=O)N3CCC(C)CC3)cc12	none
CCOc1ccc2c(c1)sc(=NC(=O)c1c(OC)cccc1OC)n2C	none
COc1ccc(/C=C2/SC(=Nc3ccc(S(N)(=O)=O)cc3)NC2=O)cc1	ST2 IL33 inh 37%
N#CC1=C(SCC(=O)OCc2ccccc2)NC(=O)CC1c1ccccc1Cl (configuration not stated)	none
Cc1c(CN2CCC3(CC2)C(=O)NCCN3C)[nH]c2c(C)cccc12	ST2 IL33 inh 30%
Cc1c(Cc2ccccc2)c(NCCCO)n2c(nc3ccccc32)c1C#N	none
CN(C)c1ccc(CNc2ccc3c(c2)ncn3C(C)(C)C)cc1	ST2 IL33 inh 33%
CCCn1ncc(CN2CCCC(CO)(Cc3ccccc3)C2)c1C (configuration not stated)	none
CN1CCN(C(=O)CN2C(=O)S/C(=C/c3ccccc3)C2=O)CC1	none
O=C(c1cccn2c(=O)c3cc4ccccc4cc3nc12)N1CCN(c2cccc(Cl)c2)CC1	none
CC(C)c1cccc[n+]1OC(=O)N1CCCCC1	none
O=C(COc1ccc(Br)cc1)Nc1ccc(-c2nc3ncccc3o2)cc1	ST2 IL33 inh 33%
Cc1ccc(NC2SC(=O)N(c3ccccc3)C2=O)cc1 (configuration not stated)	none
COc1ccccc1N=c1oc2ccccc2cc1C(=O)Nc1ccccc1	ST2 IL33 inh 41%
CC1CCCC(NC(=O)CN(C)S(=O)(=O)c2ccc3c(c2)CCC(=O)N3)C1C (configuration not stated)	none
O=C(Nc1ccc(Cc2ccncc2)cc1)C(F)(F)F	none
Cc1ccc(NC(=O)c2ccc(C)c(S(=O)(=O)Nc3ccccn3)c2)cc1	none
O=C(C1=C(O)C(=O)N(Cc2cccnc2)C1c1cccc([N+](=O)[O-])c1)c1cccs1 (configuration not stated)	none
CCOc1ccc(/C=C(\C#N)c2nc(-c3ccc(OCC)cc3)cs2)cc1	ST2 IL33 inh 33%
c1ccc2c(c1)CC(N1CCC(CN(Cc3ccsc3)CC3CCCO3)CC1)C2 (configuration not stated)	none
CCOC(=O)C1C(=O)C=C(c2ccc(OC)c(OC)c2)CC1c1cccc(F)c1 (configuration not stated)	none
COc1ccc(CCc2nc3cccnc3n2C2CCN(C(=O)C3CCCCCN3C)CC2)cc1 (configuration not stated)	none
COc1cc(C2C(C#N)=C(N)Oc3n[nH]c(-c4ccccc4)c32)ccc1O (configuration not stated)	none
O=c1cc2oc3cc(O)c(O)cc3c(-c3ccccc3)c-2cc1O	ST2 IL33 inh 36.0%
COCC(=O)Nc1ncc(S(=O)(=O)c2ccc([N+](=O)[O-])cc2)s1	ST2 IL33 inh 38%
CC1=NN(c2ccc(Br)cc2)C(=O)/C1=C\c1ccc(-c2cccc([N+](=O)[O-])c2)o1	none
COc1ccc(CCNc2oc(COc3ccc(Cl)cc3)nc2C#N)cc1	ST2 IL33 inh 38.0%
NS(=O)(=O)c1ccc(NC(=O)c2ccc(-c3ccccc3)cc2)cc1	ST2 IL33 inh 30%
Cc1oc(-c2nc3ccccc3n2C)cc1S(=O)(=O)O	none
O=C(C1CCCN(C2CCN(c3nc4ccccc4o3)CC2)C1)N1CC=CC1 (configuration not stated)	none
O=C1OC(c2ccc(Br)cc2)=N/C1=C\C=C\c1ccccc1	none
COc1nc(NCc2ccccc2)nc(NCc2cccnc2)n1	none
O=C1OC(c2ccc(-c3ccccc3)cc2)=N/C1=C\c1ccccc1	none
O=C(c1ccc([N+](=O)[O-])cc1)N1CCN(c2ccccn2)CC1	none
COc1cccc(N2CC(NC(=O)C3CCCCC3)CC2=O)c1 (configuration not stated)	none
CC(=O)N(CN1C(=O)c2ccccc2C1=O)c1ccc(F)cc1	none
CCC(C)NC(=O)c1cc2c(=O)n3cccc(C)c3nc2n1C (configuration not stated)	none
O=C(CS(=O)(=O)c1cn(Cc2ccccc2Cl)c2ccccc12)NC1CCCCC1	ST2 IL33 inh 32%
Cc1cccc(N(C)S(=O)(=O)c2ccc3c(c2)c(=O)n(C)c(=O)n3C)c1	none
COC1(C[N+](=O)[O-])OC(=O)c2ccccc21 (configuration not stated)	none
CSCCC(NC(=O)C1CCC(C)CC1)C(=O)NCc1ccccn1 (configuration not stated)	none
Cc1ccccc1C1=N/C(=C\c2ccccc2)C(=O)O1	ST2 IL33 inh 33%
COCCCn1c(=N)c(C(=O)NC2CCCC2)cc2c(=O)n3cccc(C)c3nc21	none
NC(=O)CCNC(=O)C1=C[C@@H](NC(=O)Cc2cccs2)[C@@H](O)[C@H](O)C1	none
CC(=O)c1ccc(NC(=O)c2ccccc2F)cc1	none
COc1ccccc1N1C(=O)C2C(C(C)=O)=NN(c3ccc(Cl)cc3)C2C1=O (configuration not stated)	none
Cc1cccc(NC(=O)/C(C#N)=C/c2cc(C)n(-c3ccc(F)cc3)c2C)c1	none
COc1ccc2nc(NC3=NC(c4ccccc4)CC(=O)N3)nc(C)c2c1 (configuration not stated)	none
O=C(CN1CCCCC1)N1c2ccccc2C=Cc2ccccc21	none
COc1ccc2cc3cc(C(=O)Nc4cccnc4)oc3nc2c1	none
COc1cc(/C=C2\SC(=Nc3c(C)n(C)n(-c4ccccc4)c3=O)NC2=O)ccc1O	none
CCOc1ccc(CN2CCN(Cc3ccc4c(c3)OCO4)CC2)cc1	none
CC(=O)N1CCC(N2CCOC(CCCc3ccccc3)C2)CC1 (configuration not stated)	none
CCN1CCN(c2cc(C)c3cc(NC(=O)CCC(=O)N4CCCC(C)C4)ccc3n2)CC1 (configuration not stated)	none
O=C1OC(c2cccc(F)c2)=N/C1=C/c1ccc(-c2ccccc2[N+](=O)[O-])o1	none
Cc1csc2ncc(C(=O)Nc3ccon3)c(=O)n12	ST2 IL33 inh 97%!
Oc1c(C=Nc2ccc(Br)cc2)[nH]c2ccc(Br)c(Cl)c12	ST2 IL33 inh 30%
CC(NC(=O)c1ccc2c(c1)ncn2CCO)c1ccc(O)c(F)c1 (configuration not stated)	none
NC(=O)c1ccc(NC(=O)c2ccccc2)cc1	none
Cc1ccc(S(=O)(=O)Cc2noc([C@@H]3C[C@@H](O)CN3Cc3ccc(S(C)(=O)=O)cc3)n2)cc1	none
CCN1/C(=C2/N=C(c3ccccc3)OC2=O)C=Cc2ccccc21	ST2 IL33 inh 56.0%
O=C1C2[C@H](C(=O)N1c1ccc(Cl)c(C(F)(F)F)c1)[C@H]1C=C[C@@]2(CO)O1 (some centres not stated)	none
CCOC(=O)c1c(-c2ccccc2)oc2ccc(OC)cc12	none
CCN(CC)c1ccc(NC(=O)c2ccccc2Br)c(C)c1	none
Cc1ccccc1C1=N/C(=C\c2cccc(F)c2)C(=O)O1	none
CC12CCC3c4ccc(O)c(Br)c4CCC3C1CCC2O (configuration not stated)	none
N=c1oc2ccc(Br)cc2cc1C(=O)Nc1ccc(Cl)cc1Cl	none
